Source: PubChem BioAssay (EPA / NIEHS)
Where “and” joins values, the source holds several entries; their conditions need not be identical. Equal values may be shown once. Inconclusive results are not listed. More than one record can exist for a structure, and the calls need not agree. Calls of active or inactive are those of the source. The calls were made as follows, unless noted: active = hit-call score of the fitted dose curve at least 0.9, where 1 is the maximum; inactive = score below 0.9.

Columns and labels:
[1] = biological target: human RAR-related Orphan Receptor gamma (RORg), RORC (gene 6097) (UniProt P51449); assay: ATG_RORg_TRANS: Attagene TRANS-FACTORIAL HepG2 Assay for human RAR-related Orphan Receptor gamma (RORg) (AID 2283011; active = hit-call score of the fitted dose curve at least 0.9, where 1 is the maximum)
Sequence of human RAR-related Orphan Receptor gamma (RORg), RORC (gene 6097) (P51449 whole entry, looked up, the tested form may be a part): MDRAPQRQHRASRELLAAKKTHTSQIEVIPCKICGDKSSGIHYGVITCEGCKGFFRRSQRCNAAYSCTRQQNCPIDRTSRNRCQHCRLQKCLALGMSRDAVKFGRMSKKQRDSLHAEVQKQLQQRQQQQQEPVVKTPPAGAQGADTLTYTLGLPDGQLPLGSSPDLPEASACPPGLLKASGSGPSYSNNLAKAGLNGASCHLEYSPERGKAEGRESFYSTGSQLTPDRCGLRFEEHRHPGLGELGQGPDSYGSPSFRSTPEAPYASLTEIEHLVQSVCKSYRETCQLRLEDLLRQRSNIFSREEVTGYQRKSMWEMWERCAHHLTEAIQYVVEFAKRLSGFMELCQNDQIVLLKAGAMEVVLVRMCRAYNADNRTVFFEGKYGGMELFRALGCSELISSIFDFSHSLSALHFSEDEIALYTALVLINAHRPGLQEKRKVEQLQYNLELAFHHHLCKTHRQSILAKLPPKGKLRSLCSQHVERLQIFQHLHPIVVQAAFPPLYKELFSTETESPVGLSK
Procedure, shortened: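 First, HepG2 liver cells were transfected with GAL4-UAS-driven reporter constructs and the RORg-Gal4 fusion. Next, they were treated with chemical for 24 h. Finally, reporter mRNA was quantified by RT-PCR and capillary electrophoresis, with upward activity fitted against DMSO.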

[2] = biological target: Retinoic acid receptor RXR-alpha (Homo sapiens) (UniProt P19793); assay: ATG_RXRa_TRANS: Attagene TRANS-FACTORIAL HepG2 Assay for human Retinoid X Receptor alpha (RXRa) (AID 2283012; active = hit-call score of the fitted dose curve at least 0.9, where 1 is the maximum)
Sequence of Retinoic acid receptor RXR-alpha (Homo sapiens) (P19793 whole entry, looked up, the tested form may be a part): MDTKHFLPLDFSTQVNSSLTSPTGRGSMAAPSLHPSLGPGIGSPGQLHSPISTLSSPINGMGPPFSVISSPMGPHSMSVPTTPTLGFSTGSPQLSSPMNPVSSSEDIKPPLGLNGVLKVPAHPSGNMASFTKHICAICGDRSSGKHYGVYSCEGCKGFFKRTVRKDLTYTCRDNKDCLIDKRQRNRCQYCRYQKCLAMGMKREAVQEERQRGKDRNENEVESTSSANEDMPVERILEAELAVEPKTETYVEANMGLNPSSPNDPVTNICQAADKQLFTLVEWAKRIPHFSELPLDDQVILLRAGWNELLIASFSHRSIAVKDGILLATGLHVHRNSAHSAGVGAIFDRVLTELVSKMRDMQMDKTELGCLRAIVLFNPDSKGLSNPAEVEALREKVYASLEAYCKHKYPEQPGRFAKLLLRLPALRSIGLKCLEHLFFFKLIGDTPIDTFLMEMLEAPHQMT
Procedure, shortened: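 HepG2 cells transiently transfected with multiplexed GAL4-UAS reporter units and chimeric NR-GAL4 fusions, dosed 24 h. Reporter mRNA measured by RT-PCR, FAM labelling, HpaI digestion and capillary electrophoresis; gain-of-signal fitted relative to DMSO baseline.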

[3] = biological target: human Retinoid X Receptor beta (RXRb), RXRB (gene 6257) (UniProt P28702); assay: ATG_RXRb_TRANS: Attagene TRANS-FACTORIAL HepG2 Assay for human Retinoid X Receptor beta (RXRb) (AID 2283013; active = hit-call score of the fitted dose curve at least 0.9, where 1 is the maximum)
Sequence of human Retinoid X Receptor beta (RXRb), RXRB (gene 6257) (P28702 whole entry, looked up, the tested form may be a part): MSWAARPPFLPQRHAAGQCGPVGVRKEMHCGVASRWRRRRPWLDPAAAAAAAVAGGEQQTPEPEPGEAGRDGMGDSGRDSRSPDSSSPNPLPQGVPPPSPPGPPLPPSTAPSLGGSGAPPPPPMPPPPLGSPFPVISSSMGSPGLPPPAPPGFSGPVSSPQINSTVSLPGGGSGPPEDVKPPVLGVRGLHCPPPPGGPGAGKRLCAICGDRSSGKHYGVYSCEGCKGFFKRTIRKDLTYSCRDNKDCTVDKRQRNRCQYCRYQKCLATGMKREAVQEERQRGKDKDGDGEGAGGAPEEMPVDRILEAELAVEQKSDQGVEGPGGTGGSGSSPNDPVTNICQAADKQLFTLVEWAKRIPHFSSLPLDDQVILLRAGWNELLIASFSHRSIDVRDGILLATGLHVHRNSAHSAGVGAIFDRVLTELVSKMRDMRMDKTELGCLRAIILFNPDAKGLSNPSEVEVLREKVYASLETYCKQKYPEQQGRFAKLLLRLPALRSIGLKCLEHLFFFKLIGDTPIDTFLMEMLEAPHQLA
Procedure, shortened: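 HepG2 cells transiently transfected with multiplexed reporter units driven by GAL4-UAS and exogenous chimeric NR-Gal4 proteins; treated 24 h. Reporter mRNA measured by RT-PCR, 6-FAM labelling and capillary electrophoresis; gain-of-signal fitted versus DMSO baseline.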

[4] = biological target: human Thyroid Receptor alpha (THRa1), THRA (gene 7067) (UniProt P10827); assay: ATG_THRa1_TRANS: Attagene TRANS-FACTORIAL HepG2 Assay for human Thyroid Receptor alpha (THRa1) (AID 2283014; active = hit-call score of the fitted dose curve at least 0.9, where 1 is the maximum)
Sequence of human Thyroid Receptor alpha (THRa1), THRA (gene 7067) (P10827 whole entry, looked up, the tested form may be a part): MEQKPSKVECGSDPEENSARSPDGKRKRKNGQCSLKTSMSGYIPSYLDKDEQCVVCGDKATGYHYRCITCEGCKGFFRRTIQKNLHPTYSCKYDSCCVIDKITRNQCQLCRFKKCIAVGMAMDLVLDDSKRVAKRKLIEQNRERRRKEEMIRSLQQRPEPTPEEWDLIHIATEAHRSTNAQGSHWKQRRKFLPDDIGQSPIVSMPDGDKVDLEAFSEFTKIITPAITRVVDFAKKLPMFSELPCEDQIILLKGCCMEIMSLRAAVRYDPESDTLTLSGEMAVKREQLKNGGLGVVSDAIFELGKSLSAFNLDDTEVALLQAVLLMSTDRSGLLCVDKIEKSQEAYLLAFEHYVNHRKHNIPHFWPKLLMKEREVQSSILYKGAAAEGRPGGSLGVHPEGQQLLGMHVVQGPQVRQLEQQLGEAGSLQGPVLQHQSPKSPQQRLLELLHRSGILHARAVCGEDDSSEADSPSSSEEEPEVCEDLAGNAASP
Procedure, shortened: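 Reporter transcript induction, read by capillary electrophoresis of 6-FAM-labelled RT-PCR products, reflects activity of a transfected THRa1-Gal4 fusion in HepG2 liver cells. Cells were dosed for 24 h; activity was fitted in the positive direction against DMSO.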

[5] = read-out: E-selectin (Homo sapiens) (UniProt P16581); assay: BSK_3C_Eselectin: BioMAP Diversity Plus: 3C Assay for Eselectin Biomarker Activity (AID 2283015); details: primary human endothelial cells (HUVEC); actives raise or lower the signal;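 also: cell surface E-selectin protein quantified by ELISA 24 h after dosing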
Procedure, shortened: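 ELISA read-out of E-selectin on endothelial monolayers after 24 h chemical treatment. Human umbilical vein primary cells served as the system, with DMSO defining baseline activity for bidirectional fitting.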

[6] = read-out: Interleukin-1 alpha (IL1a), IL1A (gene 3552); assay: BSK_BE3C_IL1a: BioMAP Diversity Plus: BE3C Assay for Interleukin-1 alpha (IL1a) Biomarker Activity (AID 2283016); details: primary human bronchial epithelial cells; actives raise or lower the signal
Procedure, shortened: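 Human primary bronchial epithelial cells (BE3C system) were dosed with compound and IL-1a measured by ELISA 24 h later. Activity was fitted bidirectionally against DMSO baseline; cytotoxicity was tracked in parallel cultures by SRB total-protein staining.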

[7] = read-out: Monocyte Chemoattractant Protein-1 (MCP1), CCL2 (gene 6347); assay: BSK_3C_MCP1: BioMAP Diversity Plus: 3C Assay for Monocyte Chemoattractant Protein-1 (MCP1) Biomarker Activity (AID 2283017); details: primary human endothelial cells (HUVEC); actives raise or lower the signal
Procedure, shortened: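 ELISA read-out of MCP-1 from human umbilical vein endothelial cell cultures harvested 24 h post-dosing. Gain or loss of signal was fitted relative to DMSO.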

[8] = read-out: Human Leukocyte Antigen - DR isotype (HLADR), HLA-DRA (gene 3122); assay: BSK_3C_HLADR: BioMAP Diversity Plus: 3C Assay for Human Leukocyte Antigen - DR isotype (HLADR) Biomarker Activity (AID 2283019); details: primary human endothelial cells (HUVEC); actives raise or lower the signal
Procedure, shortened: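 ELISA readout of surface HLA-DR on human umbilical vein endothelium, taken 24 h after chemical treatment. Gain- and loss-of-signal were both fitted relative to DMSO.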

[9] = read-out: Interleukin-8 (IL8), CXCL8 (gene 3576); assay: BSK_3C_IL8: BioMAP Diversity Plus: 3C Assay for Interleukin-8 (IL8) Biomarker Activity (AID 2283020); details: primary human endothelial cells (HUVEC); actives raise or lower the signal
Procedure, shortened: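 Primary human umbilical vein endothelial cells (3C system) were exposed to test chemical for 24 h, then IL-8 was quantified by ELISA. Responses were fitted bidirectionally against DMSO vehicle as baseline.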

[10] = read-out: Monokine induced gamma interferon (MIG), CXCL9 (gene 4283); assay: BSK_3C_MIG: BioMAP Diversity Plus: 3C Assay for Monokine induced gamma interferon (MIG) Biomarker Activity (AID 2283021); details: primary human endothelial cells (HUVEC); actives raise or lower the signal;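 as to AC50: MIG protein level measured by immunoassay in the treated endothelial cultures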
Procedure, shortened: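 Primary human umbilical vein endothelial cells in the 3C system were exposed to chemical for 24 h, after which MIG was quantified by ELISA. Activity was fitted bidirectionally against DMSO as negative control and baseline.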

[11] = BSK_3C_SRB: Viability Assessment in the BioMAP Diversity Plus: 3C Assay (AID 2283023); details: primary human endothelial cells (HUVEC);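 also: fitted both ways against DMSO so a hit may be signal rise or drop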
Procedure, shortened: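 Absorbance at 560 nm of sulforhodamine B-stained (0.1%) total protein served as a cytotoxicity readout in human umbilical vein endothelial cells, 24 h after chemical treatment. Signal was fitted bidirectionally relative to DMSO.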

[12] = read-out: Matrix Metallopeptidase 1 (MMP1), MMP1 (gene 4312); assay: BSK_BE3C_MMP1: BioMAP Diversity Plus: BE3C Assay for Matrix Metallopeptidase 1 (MMP1) Biomarker Activity (AID 2283024); details: primary human bronchial epithelial cells; actives raise or lower the signal
Procedure, shortened: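 Primary human bronchial epithelial cells were dosed with test chemicals, and MMP1 levels were measured by ELISA 24 h later. Data were fitted bidirectionally against DMSO as the negative control and activity baseline.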

[13] = BSK_3C_Vis: BioMAP Diversity Plus: 3C Assay for Morphology Visualization (AID 2283025); details: primary human endothelial cells (HUVEC);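 also: fitted both ways so gain or loss versus DMSO counts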
Procedure, shortened: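 Human umbilical vein endothelial cells in the 3C system were imaged by light microscopy 24 h after chemical dosing to record cell morphology. Activity was fitted bidirectionally against DMSO as negative control and baseline; the endpoint serves as a background control.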

[14] = read-out: Pselectin, SELP (gene 6403); assay: BSK_4H_Pselectin: BioMAP Diversity Plus: 4H Assay for Pselectin Biomarker Activity (AID 2283026); details: primary human endothelial cells (HUVEC); actives raise or lower the signal
Procedure, shortened: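 Primary human umbilical vein endothelial cells were exposed to test chemical for 24 h, then cell-surface P-selectin was quantified by ELISA. Activity was fitted bidirectionally against DMSO as negative control and baseline.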

[15] = BSK_4H_SRB: Viability Assessment in the BioMAP Diversity Plus: 4H Assay (AID 2283027); details: primary human endothelial cells (HUVEC);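 also: cells exposed to compound for 24 h before staining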;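 as to AC50: curves fitted both ways versus DMSO so AC50 may be loss or gain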
Procedure, shortened: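 Human umbilical vein endothelial cells, 24 h after chemical dosing; total protein measured by 0.1% sulforhodamine B staining after 10% TCA fixation, read at 560 nm. Bidirectional fitting against DMSO.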

[16] = BSK_BE3C_SRB: Viability Assessment in the BioMAP Diversity Plus: BE3C Assay (AID 2283028); details: primary human bronchial epithelial cells;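 as to AC50: fitted both ways so AC50 may mark signal gain or loss versus DMSO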
Procedure, shortened: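 Cells (human bronchial epithelial, primary) are treated with chemicals, and after 24 h the parallel cultures are fixed in 10% TCA. These are then stained with 0.1% SRB and read at 560 nm. Gain or loss of signal is fitted relative to DMSO.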

[17] = read-out: Thrombomodulin, THBD (gene 7056); assay: BSK_3C_Thrombomodulin: BioMAP Diversity Plus: 3C Assay for Thrombomodulin Biomarker Activity (AID 2283029); details: primary human endothelial cells (HUVEC); actives raise or lower the signal
Procedure, shortened: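 Primary human umbilical vein endothelial cells (3C system) were exposed to chemical for 24 h, then thrombomodulin levels were measured by ELISA. Activity was fitted bidirectionally against the DMSO negative control as baseline.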

[18] = read-out: Urokinase-type plasminogen activator receptor (uPAR), PLAUR (gene 5329); assay: BSK_4H_uPAR: BioMAP Diversity Plus: 4H Assay for Urokinase-type plasminogen activator receptor (uPAR) Biomarker Activity (AID 2283030); details: primary human endothelial cells (HUVEC); actives raise or lower the signal
Procedure, shortened: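 Cell-surface uPAR ELISA signal, measured 24 h after dosing human umbilical vein endothelial cells, was analyzed with bidirectional fitting relative to DMSO. Parallel SRB staining of total protein tracked overt cytotoxicity.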

[19] = biological target: human Vitamin D Receptor (VDR), VDR (gene 7421) (UniProt P11473); assay: ATG_VDR_TRANS: Attagene TRANS-FACTORIAL HepG2 Assay for human Vitamin D Receptor (VDR) (AID 2283022; active = hit-call score of the fitted dose curve at least 0.9, where 1 is the maximum)
Sequence of human Vitamin D Receptor (VDR), VDR (gene 7421) (P11473 whole entry, looked up, the tested form may be a part): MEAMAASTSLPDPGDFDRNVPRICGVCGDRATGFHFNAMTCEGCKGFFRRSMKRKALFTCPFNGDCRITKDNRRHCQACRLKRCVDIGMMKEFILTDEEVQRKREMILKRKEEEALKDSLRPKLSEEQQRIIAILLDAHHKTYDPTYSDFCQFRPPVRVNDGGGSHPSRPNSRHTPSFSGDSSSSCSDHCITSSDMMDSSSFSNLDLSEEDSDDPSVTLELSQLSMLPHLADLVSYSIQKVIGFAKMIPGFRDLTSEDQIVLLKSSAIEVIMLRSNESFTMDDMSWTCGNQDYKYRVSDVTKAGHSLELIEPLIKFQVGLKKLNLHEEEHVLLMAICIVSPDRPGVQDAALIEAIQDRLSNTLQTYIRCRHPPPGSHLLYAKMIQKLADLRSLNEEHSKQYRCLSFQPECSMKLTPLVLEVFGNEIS
Procedure, shortened: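 Steps: transfect HepG2 with GAL4-UAS-driven reporter constructs; dose compounds 24 h; isolate RNA, reverse-transcribe, PCR-amplify with 6-FAM-labelled primer extension and HpaI digestion; quantify fragments by capillary electrophoresis relative to DMSO.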

[20] = read-out: Monocyte Chemoattractant Protein-1 (MCP1), CCL2 (gene 6347); assay: BSK_4H_MCP1: BioMAP Diversity Plus: 4H Assay for Monocyte Chemoattractant Protein-1 (MCP1) Biomarker Activity (AID 2283018); details: primary human endothelial cells (HUVEC); actives raise or lower the signal
Procedure, shortened: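 Human umbilical vein endothelial cells (4H system) dosed with chemical; MCP-1 measured by ELISA 24 h after dosing. Bidirectional curve fitting against DMSO negative control as baseline; parallel SRB total-protein staining tracks overt cytotoxicity.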

Measured: AC50

Sequence of E-selectin (Homo sapiens) (P16581 whole entry, looked up): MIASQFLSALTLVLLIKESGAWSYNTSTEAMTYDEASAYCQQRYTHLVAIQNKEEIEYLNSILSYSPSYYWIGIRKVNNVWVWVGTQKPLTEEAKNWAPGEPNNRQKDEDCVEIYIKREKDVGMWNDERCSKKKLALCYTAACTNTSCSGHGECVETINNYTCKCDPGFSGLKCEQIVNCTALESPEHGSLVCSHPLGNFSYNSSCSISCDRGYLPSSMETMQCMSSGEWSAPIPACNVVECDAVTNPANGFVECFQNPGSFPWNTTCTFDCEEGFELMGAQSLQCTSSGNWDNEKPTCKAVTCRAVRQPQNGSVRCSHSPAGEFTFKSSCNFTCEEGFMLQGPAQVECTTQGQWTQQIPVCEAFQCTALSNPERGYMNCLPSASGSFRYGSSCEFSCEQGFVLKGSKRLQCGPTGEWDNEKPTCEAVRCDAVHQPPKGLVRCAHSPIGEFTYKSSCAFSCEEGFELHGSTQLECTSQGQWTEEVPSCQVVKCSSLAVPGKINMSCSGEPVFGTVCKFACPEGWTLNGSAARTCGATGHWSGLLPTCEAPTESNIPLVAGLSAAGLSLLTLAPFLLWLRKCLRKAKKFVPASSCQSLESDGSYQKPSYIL

O=c1ccc(=O)[nH][nH]1
not listed: [19] | [20]
inactive: all other assays above

CCC(CC)Nc1c([N+](=O)[O-])cc(C)c(C)c1[N+](=O)[O-]
active: [7] 36.6 µM | [8] 36.2 µM | [9] 23.8 µM | [11] 16.7 µM | [12] 20 µM | [13] 13.7 µM | [14] 28.5 µM | [15] 35.6 µM | [16] 20 µM | [17] 15.5 µM
inactive: [1] | [2] | [3] | [6] | [10] | [19] | [18]

CCNc1nc(Cl)nc(NC(C)(C)C#N)n1
not listed: [4] | [19] | [20]
inactive: all other assays above

COP(=O)(NC(C)=O)SC (stereo unspecified)
active: [11] 5.17 µM
not listed: [5]
inactive: all other assays above

CC1(C(=O)Nc2ccc(O)c(Cl)c2Cl)CCCCC1
active: [16] 17.8 µM
not listed: [3] | [4] | [5]
inactive: all other assays above

C#CC(C)(C)NC(=O)c1cc(Cl)cc(Cl)c1
active: [8] 19.1 µM | [13] 3.25 µM
not listed: [5] | [19] | [20]
inactive: all other assays above

O=[N+]([O-])c1cc(C(F)(F)F)c(Cl)c([N+](=O)[O-])c1Nc1ncc(C(F)(F)F)cc1Cl
active: [6] 1.95 µM and 6.28 µM | [7] 3.5 µM and 4.23 µM | [20] 738 nM and 3.46 µM | [8] 919 nM and 1.74 µM | [9] 3.36 µM and 4.25 µM | [10] 3.73 µM and 5.09 µM | [11] 1.49 µM | [12] 3.93 µM | [13] 1.5 µM and 2.12 µM | [14] 1.18 µM and 2.13 µM | [15] 1 µM and 2.39 µM | [16] 1.79 µM and 4.1 µM | [17] 774 nM and 2.49 µM | [18] 1.4 µM and 2.25 µM
inactive: [1] | [2] | [3] | [4] | [19] | [11]

C[N+]1(C)CCCCC1
not listed: [5] | [19] | [20]
inactive: all other assays above

CNc1cnn(-c2cccc(C(F)(F)F)c2)c(=O)c1Cl
active: [8] 3.97 µM
not listed: [2] | [5] | [19]
inactive: all other assays above

CC(C)N(C(=O)SCC(Cl)=C(Cl)Cl)C(C)C
active: [7] 31.1 µM | [8] 32.9 µM | [9] 30.2 µM | [10] 38.3 µM | [11] 29.8 µM | [13] 37.2 µM | [14] 31.5 µM | [15] 33.4 µM | [18] 31.4 µM
inactive: [2] | [3] | [4] | [6] | [12] | [16] | [17]

CNC(=O)ON=C(C)SC
not listed: [2] | [4] | [5] | [19] | [20]
inactive: all other assays above

COP(=O)(OC)OC(Br)C(Cl)(Cl)Br (stereo unspecified)
inactive: [12] | [17]
active: [6] 29.8 µM | [7] 35.6 µM | [8] 14.9 µM | [9] 34.9 µM | [10] 35.2 µM | [11] 28.8 µM | [13] 16.3 µM | [14] 13.2 µM | [15] 29 µM | [16] 25 µM | [18] 27.9 µM

CN(C)[C@@H]1C(=O)C(C(N)=O)=C(O)[C@@]2(O)C(=O)C3=C(O)c4c(O)cccc4[C@@](C)(O)[C@H]3[C@H](O)[C@@H]12
active: [12] 15.8 µM
inactive: [2] | [3] | [4] | [5] | [6] | [7] | [8] | [9] | [10] | [11] | [12] | [13] | [14] | [15] | [16] | [17] | [18]

CNC(=O)ON=C(SC)C(=O)N(C)C
active: [13] 39 µM
not listed: [1] | [2] | [4] | [19] | [20]
inactive: all other assays above
